For 40 compounds, Potency results are on record in PubChem BioAssay (Tox21).

Each structure is given as a SMILES string. Several values for one entry are separate records, joined by “and”; a condition that tells them apart may be missing. Equal entries are not always repeated. Inconclusive results are not listed. A call without a number means that no potency is given here. A structure can be active in one record and inactive in another. Activity calls are given as the source filed them. The call rests on the fitted dose curve; in most records, active means well fitted activation curve with a large enough effect in the repeat runs; inconclusive means weak or mixed curves; inactive means flat fitted curve, though single readings scatter.
Potency means the concentration at half of the fitted maximal effect.

The assay in a line: A CellTox Green Cytotoxicity Assay to monitor cytotoxicity in HepG2 cells - 16 hour (AID 1224876). Further: nearly all actives have a fitted effect of over 45% in size. The note with it: CellTox Green fluorescence; series mostly up to 76.8 µM. An excerpt: National Center for Advancing Translational Sciences [NCATS]
NIH Chemical Genomics Center [NCGC]
U.S. Environmental Protection Agency [EPA]
National Institutes of Environmental Health Sciences [NIEHS]
National Toxicology Program [NTP]
Cell-based models are critical for drug discovery. Determining the natural cytotoxic effects resulting from test compounds is an essential research activity. A CellTox Green Cytotoxicity Assay to monitor cytotoxicity in real time of continues cell culture during 40 hours of the compound treatment was used to screen Tox21 10K library compounds in HepG2 cells. CellTox Green Cytotoxicity Assay is a nonlytic, homogeneous, biofluorescent method to measure cytotoxicity in cell culture after experimental manipulation. The assay system uses a proprietary asymmetric cyanine dye that is excluded from viable cells but preferentially stains the dead cell's DNA. […] Viable cells produce no appreciable increases in fluorescence. Therefore, the fluorescence signal produced by the binding interaction with dead cell DNA is proportional to cytotoxicity.
The mixture of HepG2 cell suspension and reagents were dispensed at 600cells/6 ul/well in 1536-well tissue culture treated black solid bottom plates using a Multidrop dispenser. After the assay plates were incubated at a 37 C/5% CO2 incubator for 5 hours, 23 nL of compounds dissolved in DMSO, positive and negative controls was transferred to the assay plate by a pintool work station. The plates were incubated at 37 C for 40 hours. The fluorescence intensity were measured at 0h, 8h, 16h, 24h, 32h and 40h time points using ViewLux plate reader during compound treatment.
`CC(C)=CCC/C(C)=C/CO`: the Potency result is “inactive”.

As to `Nc1ccc(N=Nc2ccccc2)c(N)n1`, the Potency entry is “inactive”.

On to `NC(=O)c1ccc([N+](=O)[O-])cc1Cl`, for which the Potency result is “inactive”.

Take `C[C@]12C=CC(=O)C=C1CC[C@@H]1[C@@H]2C(=O)C[C@@]2(C)[C@H]1CC[C@]2(O)C(=O)CO`: the Potency entry is “inactive”.

On to `Cc1c(N(C)C)c(=O)n(-c2ccccc2)n1C`, for which the Potency result is “inactive”.

Consider `O=[N+]([O-])c1ccc(O)cc1`, for which the Potency entry is “inactive”.

Consider `CCCCCCCCCCCCCCCCCC(=O)OCC(O)CO` (stereo not given), for which the Potency result was “inactive”.

Take `C=CC(=O)NC(C)(C)CS(=O)(=O)O`: the Potency entry was “inactive and 24.5 µM (active)”.

For the compound `CCOCCO`, the Potency result was “inactive”.

As to `C=CCOC(=O)CC(C)C`, the Potency result was “inactive”.

For `O=C1CCCCCN1`, the Potency result is “inactive”.

`N[C@@H](Cc1c[nH]c2ccccc12)C(=O)O`: the Potency result is “inactive”.

As for `CC(=O)Oc1ccccc1C(=O)O`, the Potency result was “inactive”.

`CC(=O)c1ccc(S(=O)(=O)NC(=O)NC2CCCCC2)cc1`: the Potency result was “inactive”.

On to `COCC(C)N` (stereo not given), for which the Potency entry is “inactive”.

For `CO[C@H]1C=CO[C@@]2(C)Oc3c(C)c(O)c4c(O)c(c(/C=N/N5CCN(C)CC5)c(O)c4c3C2=O)NC(=O)/C(C)=C\C=C[C@H](C)[C@H](O)[C@@H](C)[C@@H](O)[C@@H](C)[C@H](OC(C)=O)[C@@H]1C`, the Potency entry is “inactive”.

As for `O=c1cc[nH]c(=O)[nH]1`, the Potency result was “inactive”.

As to `O=C1OC(c2ccc(O)cc2)(c2ccc(O)cc2)c2ccccc21`, the Potency result was “inactive”.

For `COc1cc2c(c(OC)c1OC)-c1ccc(OC)c(=O)cc1[C@@H](NC(C)=O)CC2`, the Potency entry is “inactive”.

Turning to `O=c1c(-c2ccc(O)cc2)coc2cc(O)cc(O)c12`, the Potency entry is “inactive”.

For `Cc1ccc(O)c(-n2nc3ccccc3n2)c1`, the Potency entry is “inactive”.

As for `Cc1cccc(C)c1O`, the Potency result was “inactive”.

As to `CN(C)Cc1cc(CN(C)C)c(O)c(CN(C)C)c1`, the Potency result is “inactive”.

With `CCCCCCCCCCCCCC(=O)OC(C)C`, the Potency result was “inactive”.

As for `COc1ccc(O)cc1`, the Potency result is “inactive”.

Consider `NC(=O)OCC(COC(N)=O)c1ccccc1`, for which the Potency result was “inactive”.

Take `OCCCc1ccccc1`: the Potency result was “inactive”.

Turning to `O=C(O)Cc1cccc2ccccc12`, the Potency entry was “inactive”.

For the compound `CCCCOCCOCCSC#N`, the Potency result is “inactive”.

As to `CCCCC/C(C=O)=C\c1ccccc1`, the Potency result is “inactive”.

As to `O=C(OCc1ccccc1)c1ccccc1`, the Potency entry is “inactive”.

As to `C[C@]12CC[C@@H]3c4ccc(O)cc4CC[C@H]3[C@@H]1CCC2=O`, the Potency result was “inactive”.

Consider `Cc1cccc2ccccc12`, for which the Potency entry was “inactive”.

For the compound `CCCCCCCCOc1ccc(C(=O)c2ccccc2)c(O)c1`, the Potency result is “inactive”.

On to `C/C=C/c1ccc(O)c(OC)c1`, for which the Potency result is “inactive”.

As for `C1CNCCN1`, the Potency entry is “inactive”.

Take `COc1ccccc1NC(=O)CC(C)=O`: the Potency entry was “inactive”.

For the compound `Cc1cnc(NC(=O)C2=C(O)c3ccccc3S(=O)(=O)N2C)s1`, the Potency result is “inactive”.

`COc1ccccc1O`: the Potency result is “inactive”.

Consider `C#C[C@]1(O)CC[C@H]2[C@@H]3CCc4cc(O)ccc4[C@H]3CC[C@@]21C`, for which the Potency result was “inactive”.
